In the library only some 15% were active in any assay of this set; here they are far more common.
Gal4-VP16 FLuc = inhibits Gal4-VP16 luciferase reporter, ROR gamma counter-screen; Drosophila S2 Gal4-VP16 UAS-luciferase, luminescence, 20 h; Potency, µM (series often up to 53.6 µM), actives largely listed as inhibitors; 3.5% of 310,000 active; AID 2546;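 note: Gal4-VP16 expression switched on by copper sulfate through the metallothionein promoter; nearly all actives have a fitted effect of over 50% in size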
RORgamma inh = inhibitors of mouse ROR gamma transcriptional activity; Drosophila S2 Gal4-RORgamma UAS-luciferase reporter, 20 h; AID 2551; 5.4% of 310,000 active; P51450; Potency, µM (top dose mostly 53.6 µM), actives largely listed as inhibitors; note: nearly all actives have a fitted effect of over 60% in size
Target sequence (P51450 whole entry, looked up, the tested form may be a part): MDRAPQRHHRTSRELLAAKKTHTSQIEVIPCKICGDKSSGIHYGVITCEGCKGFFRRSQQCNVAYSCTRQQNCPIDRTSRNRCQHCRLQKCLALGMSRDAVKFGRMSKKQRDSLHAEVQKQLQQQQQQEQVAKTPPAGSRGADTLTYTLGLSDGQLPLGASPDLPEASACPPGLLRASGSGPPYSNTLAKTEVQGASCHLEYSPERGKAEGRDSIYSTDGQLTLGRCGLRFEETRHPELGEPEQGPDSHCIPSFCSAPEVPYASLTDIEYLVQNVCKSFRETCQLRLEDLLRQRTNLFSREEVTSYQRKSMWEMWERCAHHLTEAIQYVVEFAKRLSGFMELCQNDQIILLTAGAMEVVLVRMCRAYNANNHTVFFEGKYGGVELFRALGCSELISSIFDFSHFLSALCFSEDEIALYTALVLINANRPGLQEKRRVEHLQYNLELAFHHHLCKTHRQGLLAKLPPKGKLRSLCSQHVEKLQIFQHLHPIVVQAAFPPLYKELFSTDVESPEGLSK
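Drosophila Schneider cells stably carrying a metallothionein-driven Gal4 DBD–ROR gamma fusion and a UAS-Photinus luciferase reporter were exposed to compound for 1 hr, then induced with copper sulfate (700 uM final) for 20 hr at ambient temperature before luminescence reading.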
ELG1 repair inh = inhibitors of ELG1-dependent DNA repair in HEK293T cells; HEK293T ELG1-luciferase reporter, luminescence, 16 h; DNA damage induced by 5-fluorouridine; Potency, µM (titrated, usually from 46.1 µM), actives largely listed as inhibitors; 2.3% of 330,000 active; note: nearly all actives have a fitted effect of over 55% in size
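Cells (2,000 per well) received 5-fluorouridine plus test compound or DMSO and were incubated 16 hr at 37 °C, 5% CO2. Luciferase activity was read by luminescence 30 min after ONE-Glo addition; signal suppression marked inhibition of damage-induced ELG1 function.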
12-LOX inh = inhibitors of human 12S-lipoxygenase ALOX12; 1.1% of 580,000 active; purified 12hLO, xylenol orange hydroperoxide absorbance; P18054; Potency, µM (top dose mostly 108 µM), most hits filed as inhibitors
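Hydroperoxide product was detected by ferrous iron/xylenol orange as the 573 to 405 nm absorbance ratio. Arachidonic acid at 40 uM (final) was turned over for 30 min at room temperature by 150 nM human 12hLO, pH 7.0 Hepes buffer, after 15 min compound preincubation.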
DT40 TDP1 CPT = growth inhibition of DT40 Tdp1-/-;hTDP1 cells with camptothecin (screen for TDP1 inhibitors) | Potency, µM (doses to about 46.2 µM), most hits filed as inhibitors | 12% of 420,000 active | chicken DT40 Tdp1-/-;hTDP1 cells + 20 nM CPT, ATP luminescence, 48 h; note: nearly all actives have a fitted effect of over 55% in size
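Chicken DT40 Tdp1-/- cells stably complemented with human TDP1 were seeded at 400 cells/well in medium containing 20 nM camptothecin, exposed to pin-transferred compounds, and grown at 37 °C for at least 48 hr. Viability was read as ATP luminescence.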
TDP1 cell noCPT = qHTS for Inhibitors of human tyrosyl-DNA phosphodiesterase 1 (TDP1): qHTS in cells in absence of CPT | DT40 Tdp1-/- hTDP1 cells, no CPT, ATP luminescence, 48 h | Potency, µM (titrated, usually from 46.2 µM), usual class: inhibitors | 15% of 420,000 active | AID 686978, 2013; note: nearly all actives have a fitted effect of over 55% in size
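Seeded 400 DT40-hTDP1 cells/well (vehicle DMSO, no 20 nM CPT); pinned compounds; ≥48 hr at 37 °C; CellTiter-Glo luminescence as viability measure.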
Hits are given with their value; 0 = inactive; ? = inconclusive; - = no result given; [ ] = remark or other dose. Calls come from the whole dose curve; as a rule, active = well fitted curve in the direction sought with a large enough effect; inconclusive = small, poorly fitted or top-dose-only effect, or another doubt; inactive = no such curve, though single readings can be large; an effect the other way counts as inactive or inconclusive.

SMILES	Gal4-VP16 FLuc	RORgamma inh	ELG1 repair inh	12-LOX inh	DT40 TDP1 CPT	TDP1 cell noCPT
CCCC(=O)N1CCN(c2ccc(NC(=O)c3cccs3)cc2Cl)CC1	0	0	7.3µM	0	0	0
COc1cc(OC)cc(C2=Cc3ccccc3C(CC(C)=O)N2c2ccc(C#CC3(N)CCCCC3)cc2)c1 (centres undefined)	-	-	-	0	?	?
COc1cccc(N2C(C(C)=O)=NN(c3ccccc3)C2c2ccc(N3CCOCC3)cc2)c1 (centres undefined)	0	0	?	0	18.4µM	16.4µM
CCOC(=O)C(=NO)C1=CSC2=NNC(C)(C)N12	-	-	-	0	?	20.6µM
CCCN1CCN(CCCNC(=O)c2cc3c(=O)[nH]c4ccc(C)cc4c3s2)CC1	?	?	0	0	?	16µM
Cc1ccc(NC(=S)N(CCCN2CCCC2)Cc2cccn2Cc2ccc(Cl)cc2)cc1C	0	0	0	0	?	21µM
COc1ccc(NC(=S)NCC(O)c2ccccc2)c(OC)c1 (centres undefined)	0	0	0	?	0	0
COc1cccc(S(=O)(=O)N(C)C[C@H]2Oc3cc(Br)ccc3S(=O)(=O)N([C@@H](C)CO)C[C@H]2C)c1	-	-	-	0	21µM	15µM
C[C@@H]1CN([C@H](C)CO)S(=O)(=O)c2ccc(C#CC3CCCC3)cc2O[C@H]1CN(C)C(=O)Cc1ccccc1	-	-	-	?	5.8µM	5.8µM
CCN(CC)C(=O)CSc1nc2sc3c(c2c(=O)n1CCOC)CCC3	0	0[1.91 µM]	?	0	0	0
COCCCNC(=S)NNC(=S)Nc1ccc(F)cc1F	0	7.1µM	0	0	0	0
C[C@@H]1CN([C@@H](C)CO)S(=O)(=O)c2ccc(Br)cc2O[C@@H]1CN(C)S(=O)(=O)c1ccc(F)cc1	-	-	-	0	-	-
CN(C)c1cccc(NCc2nc3c(n2Cc2ccccc2)C(=O)N(CCOc2ccccc2)CCN3)c1	-	-	-	0	-	-
CCN(CC)S(=O)(=O)c1cccc(C(=O)Nc2cc3oc4ccccc4c3cc2OC)c1	0	0	?	0	16µM	18µM
CCn1c(SCC(=O)c2ccc([N+](=O)[O-])cc2)nnc1-c1ccc(Cl)cc1	-	-	-	0	-	-
CN1C(=O)CCC2(CNC(=O)CCc3nc(-c4ccccc4)no3)CCC=C12 (centres undefined)	-	-	-	0	-	-
CCn1c(SCC(=O)Nc2cc3c(cc2C(C)=O)OCO3)nnc1C1CC1	-	-	-	0	-	-
CCCCS(=O)(=O)c1sc2nc3c(cc2c1N)CCCC3	?	?	?	0	12µM	23µM
CCCNC(=O)c1ccc2nc(-c3ccc(C)cc3)cc(OCC)c2c1	-	-	-	0	-	-
CC(=NNc1nc2ccccc2s1)c1ccncn1	-	-	-	0	0.1µM	0.15µM
CCOc1ccc(C2CC(c3ccccc3NS(C)(=O)=O)=NN2C(C)=O)cc1 (centres undefined)	-	-	-	0	-	-
CCOc1ccccc1CNC(=O)C(C)n1nc(C)c2c(C)n(-c3ccccc3)nc2c1=O (centres undefined)	0	0	?	0	23.1µM	?
CCN(CC)S(=O)(=O)c1cccc(-c2cn3cc(C)ccc3n2)c1	?	?	?	0	21µM	18µM
CN(C[C@H](c1ccccc1)N(C[C@H](Cc1ccccc1)N(CCc1ccccc1)N=O)N=O)N=O	0	0	0	0	18µM	?
Cc1[nH]n(-c2ccccc2)c(=O)c1N=Nc1c(O)cc(S(=O)(=O)N(C)C)c2ccccc12	-	-	4.11µM	0	6.51µM	6.51µM
SMILES	Gal4-VP16 FLuc	RORgamma inh	ELG1 repair inh	12-LOX inh	DT40 TDP1 CPT	TDP1 cell noCPT
CCCCCCn1nc(C(=O)OCC(=O)c2c(N)n(C)c(=O)n(C)c2=O)c2ccccc2c1=O	0	0	?	0	21µM	18µM
c1ccc2c(c1)Cc1cc(-n3cccc3)ccc1-2	-	-	-	0	-	-
CNS(=O)(=O)c1cc(NC(=O)c2cccc(OCc3c(C)noc3C)c2)ccc1C	-	-	-	0	-	-
O=C1NC2(CN(Cc3ccccc3C(F)(F)F)C2)Oc2ccccc21	-	-	-	0	-	-
Cc1cccc(N2CCN(C(=O)c3cc4ccc(F)cc4nc3C)CC2)c1	-	-	-	0	-	-
COc1ccc(Cl)cc1C(=O)Nc1ccccc1N1CCCCC1	0	0	0	0	18.4µM	29.1µM
COc1ccc2c(CCNC(=O)c3cccc4ccccc34)c[nH]c2c1	-	-	-	0	-	-
O=C(Nc1ccccc1F)c1ccc(Cn2nc(N3CCN(c4ccccc4)CC3)ccc2=O)o1	-	-	-	45µM	23µM	15µM
CC(=O)c1sc(Nc2cccc(C)c2)nc1C	?	0	?	0	0	0
COc1ccccc1/C=N/NC(=O)c1cc2c(ccc3ccccc32)o1	0	0	0	0	16µM	?
Cc1nc2cc(Cl)ccc2cc1C(=O)NCC(F)(F)F	-	-	-	0	-	-
O=C1CC(c2ccccc2)=NN1c1ccccc1	-	-	-	0	?	15µM
CN1OC[C@@H]2CN(C(=O)C(C)(C)C)[C@H](c3ccc(-c4cc5ccccc5o4)cc3)C[C@@H]21	-	-	-	0	?	20.6µM
COc1ccc(Cl)cc1C(=O)N1CCC2(CC1)N(c1ccccc1)C(=O)CS2(=O)=O	-	-	-	0	-	-
N#Cc1ccc(CSc2nccc(C(F)(F)F)n2)cc1	-	-	-	0	-	-
C=CCSc1nc2sc3c(c2c(=O)n1CC)CCc1ccccc1-3	?	10µM	0	7.1µM	10µM	?
CC1CCN(CC(=O)Nc2ccc(Cl)cc2[N+](=O)[O-])CC1	0[10 µM]	0	0	0	?	?
CCCCOc1ccc(-c2cc(C(=O)NNC(=S)NCC)c3ccccc3n2)cc1	2.5µM	5µM	?	?	23µM	21µM
O=C(O)c1ccc(S(=O)(=O)N2CCCc3ccccc32)cc1	0	0	0	0	0	0
Cc1cnc(C2CC2)n1CCNC(=O)c1cncn1C	-	-	-	0	-	-
O=C(O)CC(CNS(=O)(=O)c1ccc(I)cc1)c1ccccc1 (centres undefined)	-	-	-	0	-	-
O=C(NC(=S)Nc1ccccc1Cl)c1ccco1	?	12.6µM	?	?	0	?
CCOC(=O)c1ccc(S(=O)(=O)N2CCN(C(=O)c3cccc(S(=O)(=O)N4CC(C)OC(C)C4)c3)CC2)cc1 (centres undefined)	-	-	-	0	16µM	9.2µM
